# DRD3 agonist – activates the human D3 dopamine receptor; D3R DiscoveRx beta-arrestin cells, luminescence, 90 min; max activation, %; 0.58% of 410,000 active; in the data active = max activation above about 30%; note: 0% is about no effect
# Target sequence (P35462 whole entry, looked up): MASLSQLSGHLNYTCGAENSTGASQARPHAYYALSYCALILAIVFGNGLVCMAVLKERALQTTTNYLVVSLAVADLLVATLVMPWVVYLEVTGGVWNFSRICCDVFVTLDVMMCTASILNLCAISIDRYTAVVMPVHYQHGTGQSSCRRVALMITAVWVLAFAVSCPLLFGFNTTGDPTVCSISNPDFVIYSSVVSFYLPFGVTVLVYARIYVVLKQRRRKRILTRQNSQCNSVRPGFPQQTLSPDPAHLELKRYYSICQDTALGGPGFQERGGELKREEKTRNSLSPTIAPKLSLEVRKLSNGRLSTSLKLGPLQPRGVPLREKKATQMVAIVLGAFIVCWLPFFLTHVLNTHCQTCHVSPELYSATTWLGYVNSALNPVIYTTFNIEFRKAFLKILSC
#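 Agonist mode: compounds and dopamine controls were applied to plated cells for 90 min at 37 degrees C after an overnight attachment at 1500 cells/well. Luminescent read-out followed 30 - 60 minutes at room temperature with DiscoveRx detection reagent.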
# TRPML1 agonist – human mucolipin-1 channel agonism. TRPML1-expressing cells, Ca2+ dye fluorescence, FDSS. activation, % (concentration not given with the values). 0.12% of 410,000 active. AID 624414. Q9GZU1; in the data active = activation above about 50%; inconclusive = mostly about 30% to 49%; note: 0% is about no effect
#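 In this qHTS format, compounds were pin-transferred onto Ca8-dye-loaded TRPML1-DL cells induced with Tet overnight, and intracellular Ca2+ fluorescence was recorded kinetically for 110 s after a 10 s baseline. A subsequent 4uM final 54-4 (EC80) addition followed by a second 110 s read served as the antagonist phase.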
# D3 antag – D3 dopamine receptor (human) antagonism. max response, negative = inhibition, %. P35462. 2.5% of 360,000 active. D3R cells, DiscoveRx beta-arrestin luminescence, antagonist mode; stronger effect = lower value. AID 652054; in the data active = max response below about -50%; inconclusive = no clear call, values can overlap the other calls; note: % is set by controls: 0 for no effect and ±100 for the full control effect
#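 Cells plated overnight at 1500 cells/well, then exposed to library compounds with dopamine controls for 90 minutes at 37 degrees C. DiscoveRx reagent added for 30–60 minutes at room temperature; luminescence read, quantitative HTS format.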
# TRPML1 inh – blocks the human TRPML1 channel | AID 624415 | 0.02% of 390,000 active | TRPML1-inducible cells, Ca2+ dye fluorescence, FDSS; stronger effect = lower value; inhibition of EC80 agonist-evoked calcium signal | Q9GZU1 | activity change, negative = inhibition, % (no concentration beside the values); in the data active = activity change below about -50%; inconclusive = between about -30% and that limit;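 note: stimulus is agonist 54-4 at its EC80 concentration; % is set by controls: 0 for no effect and ±100 for the full control effect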
#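 TRPML1-DL cells, Tet-induced overnight (~16 h, 37 °C) at 1,500 cells/well, were loaded with Ca8 no-wash dye plus quencher for 45-90 min at room temperature. Compounds were pinned during FDSS kinetic reading; agonist 54-4 at EC80 (4 uM final) then added.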
# * = called active by the depositor; u = inconclusive; x = not tested or not shown; ! = a repeat was not active. Hits are enriched below; roughly 2.9% of the tested compounds scored in any of these assays.
SMILES,DRD3 agonist,TRPML1 agonist,D3 antag,TRPML1 inh
Clc1ccc(CNCCCSc2ncccn2)cc1Cl,1,0,-67*,-11
Cc1cc(C)n(-c2nc3ccccc3nc2Nc2ccc(Cl)cc2Cl)n1,58*,2,x,-17
CNCCCC1c2ccccc2C=Cc2ccccc21,-87,1,-99*,9
CCN1CCc2c(sc(NC(=O)CSc3ccccc3)c2-c2nc3ccccc3s2)C1,-24,70*,x,-14
CC(C)C[C@H]1CNC(=O)C(=O)N1C[C@H](C)NC(=O)Cc1ccccc1,-29,0,-52*,-13
O=C(Cn1cc(C(=O)C(F)(F)F)c2ccccc21)N1CCCCCC1,-1,0,x,-5
Oc1c(CN2CCOCC2)cc(-c2ccccc2)cc1CN1CCOCC1,-5,0,-83*,-7
COc1cccc(CNS(=O)(=O)c2cc3[nH]c(=O)c(=O)[nH]c3cc2C)c1,5,4,x,13
CCC(C)NC(=O)Nc1ccc(Br)cc1 (stereo not given),-12,0,-23,13
CC1CCCN(CCOCCOc2ccc(Cl)cc2Br)C1 (stereo not given),-53,u,-100*,50
Cc1ccc(C(c2nnnn2CCC(C)C)N2CCN(C)CC2)cc1 (stereo not given),-1,0,-67*,14
CN(C)c1ccc(CC2CCc3ccccc32)cc1 (stereo not given),x,0,x,x
Cc1ccc(-c2csc3ncnc(Sc4nnc(CN5CCCCCC5=O)o4)c23)cc1,-3,5,-69*,35
COc1cccc2c1C(=O)c1c(O)c3c(c(O)c1C2=O)C[C@@](O)(C(=O)CO)C[C@@H]3O[C@H]1C[C@H](N)[C@H](O[C@@H]2CCCCO2)[C@H](C)O1,-17,x,x,x
CC(C)(C)NC(=O)C(c1cccs1)N(C(=O)C(=O)NC1CCCC1)c1ccccc1F (stereo not given),-15,-1,-65*,-16
CCCCCCCCN1C(=O)[C@H](CC(=O)NCCCC)C[C@@]2(C(=O)OC)CCCCC=C12,0,0,17,x
C=CCOC(=O)/C(=C\c1ccc(OC)cc1)NC(=O)c1ccco1,-7,0,-51*,5
Nc1c(C(=O)Nc2ccc(OC(F)(F)F)cc2)nnn1Cc1ccccc1,7,2,x,-3
Cc1ccccc1-c1nc(CN2CCC(C(=O)NCc3ccccc3Cl)CC2)c(C)o1,1,0,x,8
COC(=O)c1ccc(CSc2n[nH]c(=S)s2)o1,-7,-1,58,-1
COc1ccc(Br)cc1CN1CCCC(C(=O)N2CCCCCC2)C1 (stereo not given),-17,-1,u,9
O=C(O)c1cccc(NC(=S)NC(NC(=O)c2cccc([N+](=O)[O-])c2)C(Cl)(Cl)Cl)c1 (stereo not given),6,-1,3,-8
CCC(=O)OCCNc1cc(Sc2nc3ccccc3s2)c2nonc2c1[N+](=O)[O-],-54,5,-88*,8
NC(=O)c1c(N)[nH]c(C(=O)c2ccccc2)c1-c1ccccc1Br,-6,-1,-52*,x
Clc1nc(NCc2ccco2)c2ccccc2n1,x,0,x,x
SMILES,DRD3 agonist,TRPML1 agonist,D3 antag,TRPML1 inh
O=C(NC1CCN(Cc2ccccc2)CC1)c1ccccc1OCc1ccccc1Cl,-22,0,-105*,-3
COc1ccc(S(=O)(=O)NC2CCN(Cc3ccccc3)CC2)cc1NC(C)=O,-9,0,24,5
C[N+](C)(C)CC(O)CC(=O)[O-] (stereo not given),14,x,x,x
O=C(Nc1ccccc1C(=O)NC(Cc1c[nH]c2ccccc12)C(=O)O)c1ccco1 (stereo not given),4,-1,-55*,-10
CCCOc1ccc(C2C(=O)N(C3CCCCCC3)CC(=O)N2C(C)C)cc1OC (stereo not given),-5,-1,x,-5
Cc1ccccc1C(=O)Nc1cccc(C(=O)N/N=C/c2cc(Cl)cc([N+](=O)[O-])c2O)c1,-11,3,-52*,27
Cc1ccc(O)c(N=Cc2cc(Cc3ccccc3)cc([N+](=O)[O-])c2O)c1,10,1,u,-3
O=C(Nc1ccc(F)c(Cl)c1)N1CCC(CN2CCc3ccccc3C2)CC1,-20,1,x,-2
O=C(Nc1ccc(Nc2ccccc2)cc1)c1ccc(Cl)cc1[N+](=O)[O-],-15,1,-66*,-8
OCC1(CCCc2ccccc2)CCN(C2CCC2)CC1,-8,1,-6,4
CN(C)c1ccc(/C=C/c2c(F)cnc3ccccc23)cc1,x,4,x,x
O=C(NC1CC1)C1=C[C@@H](c2c[nH]c3ccccc23)C[C@@H](OCc2ccc(CO)cc2)O1,-22,2,-53*,-4
CC(=O)Nc1cc(-c2cccc(C(=O)NCCN(C)C)c2)cn2c(-c3ccccc3)cnc12,-24,0,-52*,x
O=C(NN=C(c1ccccc1)c1ccccn1)c1ccccc1,-14,0,-56*,7
CN(C)CCN(Cc1ccco1)C(=O)c1cc2c(s1)-c1ccccc1OC2,-22,1,x,8
CCOC(=O)N1CCN(C(=O)CSCC(=O)Nc2nc(-c3ccc(-c4ccccc4)cc3)cs2)CC1,56*,0,137,2
O=C1N(c2ccc3c(c2)OCCO3)C(c2ccccc2)C1(F)F (stereo not given),-4,3,1,9
CN(C)c1ccc(/C=C/c2noc(-c3ccccc3O)n2)cc1,5,2,x,-1
O=c1[nH]c2c(-c3nc(-c4ccc(Cl)cc4)cs3)c(O)cn2c2ccccc12,x,0,x,x
Oc1ccc(CN2CCC(Cc3ccccc3)CC2)c2cccnc12,-21,0,-88*,18
CCOc1cc(C(=O)NCCc2csc(-c3ccc(C)cc3)n2)cc(OCC)c1OCC,-8,19,x,u
Cc1noc(C)c1CSCC(=O)Oc1ccc(N(C)S(=O)(=O)c2ccc(Cl)cc2)cc1,36*,1,-4,1
COc1ccccc1/C=C/CN1CCN(Cc2ccc(F)cc2)C(CCO)C1 (stereo not given),-43,0,-82*,7
COc1cc(C2c3c(oc4ccccc4c3=O)C(=O)N2c2nnc(C(C)C)s2)cc(OC)c1OC (stereo not given),5,0,x,17
Cc1cc(Oc2ccccc2)nc(SCC(N)=O)n1,-5,0,-78*,-12
SMILES,DRD3 agonist,TRPML1 agonist,D3 antag,TRPML1 inh
COc1cc2[nH]c(=S)n(NC(=O)c3ccccc3)c(=O)c2cc1OC,-29,2,-61*,11
COc1ccc(C(=O)c2cn(Cc3ccc(F)cc3)c3c(F)cc(F)cc3c2=O)cc1,5,3,x,23
COc1cc(NC(=O)CCN2CCN(c3ccccc3OC)CC2)cc(OC)c1,-3,-1,-99*,-8
S=C(NCCCN1CCOCC1)N(Cc1ccccc1)Cc1ccccc1,-2,0,-93*,1
OC(c1ccccc1)(c1ccccc1)C1CCN(CCCOc2ccccc2Cl)CC1,-15,3,-80*,x
CC(C)C[C@H](NC(=O)[C@@H](Cc1c[nH]c2ccccc12)NC(=O)[C@H](Cc1ccc(O)cc1)NC(=O)[C@H](CO)NC(=O)[C@H](Cc1c[nH]c2ccccc12)NC(=O)[C@H](Cc1cnc[nH]1)NC(=O)[C@@H]1CCC(=O)N1)C(=O)N[C@@H](CCCN=C(N)N)C(=O)N1CCC[C@@H]1C(=O)NCC(N)=O,5,x,x,x
O=C1COc2ccc(C(=O)COC(=O)c3ccccc3[N+](=O)[O-])cc2N1,3,2,5,-9

# Screening results as filed in PubChem BioAssay.
